PubChem BioAssay (NCATS)
Measured potencies and affinities stand elsewhere. Unmarked numbers belong to inactive results. Active and inactive are the calls of the source. How the calls were made is not given here.

Key:
[1] = Ebola virus entry assay, green fluorescence channel
[2] = Ebola virus entry assay, green channel fluorescence
Wherever efficacy is given: 0% is about no effect.

SMILES	efficacy [1] [%]	outcome [2]
CNC(=O)c1ccccc1Sc1ccc2c(/C=C/c3ccccn3)n[nH]c2c1	28.2	inactive
COc1ccc(/C=N/NC(=O)c2ccncc2)cc1OC	14.8	inactive
CCCCCC(C)N (stereo not drawn)	-23	inactive
Cc1ccc(S(=O)(=O)NC(=O)NC2CCCCC2)cc1	-18.8	inactive
Cc1cc(O)cc2c1O[C@](C)(CCC[C@H](C)CCC[C@H](C)CCCC(C)C)CC2	-22.5	inactive
COc1ccccc1OCC(O)CO (stereo not drawn)	12	inactive
CC(O)CCCCn1c(=O)c2c(ncn2C)n(C)c1=O (stereo not drawn)	23.8	inactive
O=C(OCc1ccccc1)c1ccccc1	-23.2	inactive
Cc1nc2ccc(CN(C)c3ccc(C(=O)N[C@@H](CCC(=O)O)C(=O)O)s3)cc2c(=O)[nH]1	17.4	inactive
CO/N=C(/C(=O)N[C@@H]1C(=O)N2C(C(=O)OCOC(=O)C(C)(C)C)=C(C)CS[C@H]12)c1csc(N)n1	-17.1	inactive
CC[C@]12CCCN3CCc4c(n(c5ccccc45)[C@@](O)(C(=O)OC)C1)[C@@H]32	-18	inactive
NC(=O)NS(=O)(=O)c1ccc(Cl)cc1	-22.2	inactive
O=C1O[C@H](CO)[C@@H](O)[C@H](O)[C@H]1O	24.7	inactive
Nc1ccc(C(=O)Nc2ccccc2N)cc1	-27	inactive
